# In paper PMC10726135, “HNF4α isoforms regulate the circadian balance between carbohydrate and lipid metabolism in the liver”:
# Over roughly 18,000 sequences, “log2 normalized intensity” has its median near 0.39; the highest 2% begin near 6.6. The sample holds the highest values, similar sequences and a random draw of the others, so the mix is not that of the screen.
# Biological target: T1, HNF4alpha2 (COS-7 nuclear extract) (Homo sapiens, UniProt P41235 1-474)
# T1 sequence: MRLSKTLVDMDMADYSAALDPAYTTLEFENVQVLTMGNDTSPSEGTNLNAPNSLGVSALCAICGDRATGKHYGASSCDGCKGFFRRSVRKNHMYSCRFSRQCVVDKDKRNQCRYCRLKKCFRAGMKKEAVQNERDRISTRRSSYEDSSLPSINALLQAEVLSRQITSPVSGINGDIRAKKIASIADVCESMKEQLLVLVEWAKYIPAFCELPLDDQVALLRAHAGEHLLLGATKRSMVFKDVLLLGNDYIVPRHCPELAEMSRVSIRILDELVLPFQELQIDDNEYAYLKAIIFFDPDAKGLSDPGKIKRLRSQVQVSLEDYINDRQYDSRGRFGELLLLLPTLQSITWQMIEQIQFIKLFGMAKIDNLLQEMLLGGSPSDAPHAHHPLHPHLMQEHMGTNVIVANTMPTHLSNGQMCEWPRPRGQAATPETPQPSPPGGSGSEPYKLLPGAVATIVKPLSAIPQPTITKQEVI
# Test: protein-binding microarray; COS-7 nuclear extract on double-stranded Agilent 4x180k PBM; binding buffer, salt, pH and temperature not given in the material; high values mean tight binding
# Details: chain copies: 2; label: 3' end of strand 1 on the slide; dsDNA, one strand shown
# In short: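 A human HNF4α isoform was expressed in COS-7 cells by transient CaPO4 transfection, and nuclear extracts were prepared. These were applied to a custom Agilent SurePrint G3 4x180k array carrying ~44,000 test sequences in quadruplicate as double-stranded ~60-nt oligonucleotides, and an Agilent G2565CA scanner imaged bound HNF4α at 2-µm resolution. The background-corrected, normalized gProcessedSignal from Agilent software was used as the binding signal.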
row,Sequence,binding signal
1,CCCTCCCTAAATCCAGAGGTATTTGGCCCAGCCTAGGGAGATTAGAGTATCGGTCGA,1.59 log2 normalized intensity
2,TATGGATAGGCACATATTGGATCTCTGGTAGCCTAGGGAGATTAGAGTATCGGTCGA,0.865 log2 normalized intensity
3,GACCTTTGGACTTGATAGAGTTTAAGTCTTGCCTAGGGAGATTAGAGTATCGGTCGA,6.99 log2 normalized intensity
4,TCAGGACTCTAACTGGCTTTAAGAGGAATGGCCTAGGGAGATTAGAGTATCGGTCGA,-0.943 log2 normalized intensity
5,AGGAGTGTCTTTCTCCTTGAACACAGTGTTGCCTAGGGAGATTAGAGTATCGGTCGA,1.25 log2 normalized intensity
6,AATCTGAATTAACTCTTTACACAGTTCTGAGCCTAGGGAGATTAGAGTATCGGTCGA,-0.00196 log2 normalized intensity
7,GGGCATGGACTTTGGAATTAAGGAGATTTGGCCTAGGGAGATTAGAGTATCGGTCGA,4.96 log2 normalized intensity
8,TTCCCCTCCCTTCCACCTTTGCCCTCCAAAGCCTAGGGAGATTAGAGTATCGGTCGA,5.76 log2 normalized intensity
9,GGTCAAAGAGCAATCATCAAGGTGGTTTCAGCCTAGGGAGATTAGAGTATCGGTCGA,1.71 log2 normalized intensity
10,CAGCAATCACCTACCCCCAGATTCTCTGTTGCCTAGGGAGATTAGAGTATCGGTCGA,2.35 log2 normalized intensity
11,GGGCCCAGGGTTCTCTGTGACCTTTGGAAGGCCTAGGGAGATTAGAGTATCGGTCGA,8.2 log2 normalized intensity
12,TCTGATCCCAATTTATCTTTCCAGATTGTTGCCTAGGGAGATTAGAGTATCGGTCGA,0.501 log2 normalized intensity
13,GAGCTTTTACCTCAAATAAAGGTCAGAGTCGCCTAGGGAGATTAGAGTATCGGTCGA,1.79 log2 normalized intensity
14,TGATTTGTATGATCTTGGGTATATCCTTTAGCCTAGGGAGATTAGAGTATCGGTCGA,1.54 log2 normalized intensity
15,TGTCTCCCTCTGCAGCAAAGTCCAGGCATAGCCTAGGGAGATTAGAGTATCGGTCGA,1.13 log2 normalized intensity
16,AAGCACATACTTCTTCCTGTTTGACCTTCGGCCTAGGGAGATTAGAGTATCGGTCGA,5.02 log2 normalized intensity
17,ACCTTTGTCCTCATTGAGCCCTCCCCTTGTGCCTAGGGAGATTAGAGTATCGGTCGA,4.33 log2 normalized intensity
18,GAGTCTGTTGTCTAACATTTTTGACCTTCAGCCTAGGGAGATTAGAGTATCGGTCGA,4.09 log2 normalized intensity
19,CTGAATGGAATGAAGATACTGGATAACCTTGCCTAGGGAGATTAGAGTATCGGTCGA,0.695 log2 normalized intensity
20,AGATATCAGAAATGCATGAGTGACCTTTATGCCTAGGGAGATTAGAGTATCGGTCGA,4.97 log2 normalized intensity

row,Sequence,binding signal
1,CTGGTTCTGCAAGGCAACTGACCTTTGGATGCCTAGGGAGATTAGAGTATCGGTCGA,8.08 log2 normalized intensity
2,CGACCCCTCGAGGCAACCTTTGACCTGGTAGCCTAGGGAGATTAGAGTATCGGTCGA,7.48 log2 normalized intensity
3,TTGAAGCAGAGTGTCCCATATCACATTTTAGCCTAGGGAGATTAGAGTATCGGTCGA,0.955 log2 normalized intensity
4,ATCACTGAAGCGACCCCTCGAGGCAACCTTGCCTAGGGAGATTAGAGTATCGGTCGA,1.12 log2 normalized intensity
5,TTTGGAATTCCCTGCAAGGACAAAGGTCATGCCTAGGGAGATTAGAGTATCGGTCGA,6.87 log2 normalized intensity
6,TCTTCCTTTCTATCAGCTCTCCGTGGACTTGCCTAGGGAGATTAGAGTATCGGTCGA,3.08 log2 normalized intensity
7,GAACTGAAAGAGACCTTTGACATCACCTAAGCCTAGGGAGATTAGAGTATCGGTCGA,2.04 log2 normalized intensity
8,GGTGGACTTTGTAGCTCAAACAGTCTAAAAGCCTAGGGAGATTAGAGTATCGGTCGA,2.3 log2 normalized intensity
9,TAAGCTACTGAAAATGACCTTTGTTCCCTGGCCTAGGGAGATTAGAGTATCGGTCGA,8.2 log2 normalized intensity
10,ACTCAGGCATTCTGACCTTTGTCTCCAGGCGCCTAGGGAGATTAGAGTATCGGTCGA,5.69 log2 normalized intensity
11,TTGCCCACATTCACACAATCAGTGTGTTGAGCCTAGGGAGATTAGAGTATCGGTCGA,-0.0239 log2 normalized intensity
12,AGGGATTCCTGAAGATCGCAGACTTTGGACGCCTAGGGAGATTAGAGTATCGGTCGA,5.66 log2 normalized intensity
13,CTCGGCATCATGCCCTTTGGCCCCCAGAGCGCCTAGGGAGATTAGAGTATCGGTCGA,6.14 log2 normalized intensity
14,GACCATGTGATGTGAAGAGTGTGGACTTTCGCCTAGGGAGATTAGAGTATCGGTCGA,4.26 log2 normalized intensity
15,ATCAGTGTACCTGTCCCTACTCAATTATCAGCCTAGGGAGATTAGAGTATCGGTCGA,-0.287 log2 normalized intensity
16,TTGTACTCAGTATGTGCTGACTGACTCCTGGCCTAGGGAGATTAGAGTATCGGTCGA,0.992 log2 normalized intensity
17,CTGTGCTTTGTTTACTTAACCTTTGATCATGCCTAGGGAGATTAGAGTATCGGTCGA,7.05 log2 normalized intensity
18,GCCACCCTCCTCTCTGGGTCAAAGGTCATCGCCTAGGGAGATTAGAGTATCGGTCGA,9.58 log2 normalized intensity
19,AGGCCCTCGGCATCATGCCCTTTGGCCCCCGCCTAGGGAGATTAGAGTATCGGTCGA,7.28 log2 normalized intensity
20,CACAGCTCGACCTTTGACCTTCGGCTTCCCGCCTAGGGAGATTAGAGTATCGGTCGA,8.84 log2 normalized intensity

row,Sequence,binding signal
1,TGCAGCCCTGCCACTCTTTTTTAGACTTTGGCCTAGGGAGATTAGAGTATCGGTCGA,3.72 log2 normalized intensity
2,ACCACATTCTCACCACTAGGAAACTGACCTGCCTAGGGAGATTAGAGTATCGGTCGA,3.23 log2 normalized intensity
3,ATCCAGTAGAGGGCATAGCAGATAAGCATTGCCTAGGGAGATTAGAGTATCGGTCGA,-0.984 log2 normalized intensity
4,GGGGAAATGACCTTTGTCCAGCTGTGCCGAGCCTAGGGAGATTAGAGTATCGGTCGA,6.11 log2 normalized intensity
5,GTTTAACTGACCCAGGGAGAAAGGTCAGGGGCCTAGGGAGATTAGAGTATCGGTCGA,2.86 log2 normalized intensity
6,AGATTTGAATATGTACATGGACTTTGAACCGCCTAGGGAGATTAGAGTATCGGTCGA,10.3 log2 normalized intensity
7,AGCTTCTCTTTCTAGGTCACCACCTTTTTTGCCTAGGGAGATTAGAGTATCGGTCGA,1.37 log2 normalized intensity
8,AGTGCGATGATCATGGCTCACTGCACCTTGGCCTAGGGAGATTAGAGTATCGGTCGA,0.629 log2 normalized intensity
9,AGCCCTTATATCCACATGGGTCCAAAGTTCGCCTAGGGAGATTAGAGTATCGGTCGA,8.54 log2 normalized intensity
10,CTGCCCTTCTGACCTCCCAGGGATACTGTGGCCTAGGGAGATTAGAGTATCGGTCGA,2.47 log2 normalized intensity
11,GTCAGTTGATAAACAGATAACTGGGGGCAAGCCTAGGGAGATTAGAGTATCGGTCGA,0.764 log2 normalized intensity
12,GGCAAAACACCCCTTTCACTTCTTCCCCTCGCCTAGGGAGATTAGAGTATCGGTCGA,3.8 log2 normalized intensity
13,GGGCAGCCCGTGTGGGCGGGTGCAGCTTCCGCCTAGGGAGATTAGAGTATCGGTCGA,-0.675 log2 normalized intensity
14,GATGTTGGGAGGAGTGGACTTTGATCTCAGGCCTAGGGAGATTAGAGTATCGGTCGA,8.9 log2 normalized intensity
15,CTTTGGCCAAGGGCAGTGTTTGCCCAGCTTGCCTAGGGAGATTAGAGTATCGGTCGA,0.106 log2 normalized intensity
16,TGGGCACTGTCCTAGGTGCTGAAGATGCAAGCCTAGGGAGATTAGAGTATCGGTCGA,-0.724 log2 normalized intensity
17,TGGGGTCTCGCTGCTTCGGCCTTTGACCTCGCCTAGGGAGATTAGAGTATCGGTCGA,7.94 log2 normalized intensity
18,AACAGTGAATGTTTCGTAATATTTAGGTGTGCCTAGGGAGATTAGAGTATCGGTCGA,1.49 log2 normalized intensity
19,TCCAGCATTCTTTTCCCCATACCAGGCAGTGCCTAGGGAGATTAGAGTATCGGTCGA,2.37 log2 normalized intensity
